Here are results for five molecules from PubChem BioAssay (EPA / NIEHS).

Results filed as inconclusive are left out. Activity calls are given as the source filed them. How the source made its calls, unless noted: active means hit-call score of the fitted dose curve at least 0.9, where 1 is the maximum; inconclusive means response in the unintended direction; inactive means score below 0.9.

Read-out in assay [1]: glucuronosyltransferase (UGT1A1), UGT1A1 (gene 54658)
The assay can be described thus: CLD_UGT1A1_6hr: CellzDirect (CLD) Gene Expression Assay for glucuronosyltransferase (UGT1A1) at 6 hours (AID 2283672). An outline of the steps:
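Primary human hepatocytes from two donor preparations, dosed with fresh solutions in 0.2% DMSO, harvested at 6 h. UGT1A1 mRNA measured by qNPA chemiluminescence; induction fitted upward versus DMSO.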

Read-out in assay [2]: xenobiotic metabolism (CYP1A1), CYP1A1 (gene 1543)
The assay can be described thus: CLD_CYP1A1_24hr: CellzDirect (CLD) Gene Expression Assay for xenobiotic metabolism (CYP1A1) at 24 hours (AID 2283673).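 Further: CYP1A1 mRNA level by quantitative nuclease protection with chemiluminescence.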 In a few lines:
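Primary human hepatocytes dosed daily with fresh solutions in 0.2% DMSO vehicle. mRNA measured at 24 h by quantitative nuclease protection assay with chemiluminescence; gain-of-signal fit versus DMSO, with morphology-based cytotoxicity flags.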

Read-out in assay [3]: Cytochrome P450 2B6 (Homo sapiens) (UniProt P20813)
Kind of assay: CLD_CYP2B6_6hr: CellzDirect (CLD) Gene Expression Assay for xenobiotic metabolism (CYP2B6) at 6 hours (AID 2283677).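 Further: actives raise CYP2B6 transcript above DMSO baseline so AC50 marks an inducer.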 An outline of the steps:
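Primary human hepatocytes dosed with chemicals at multiple concentrations, vehicle 0.2% DMSO; CYP2B6 mRNA induction measured 6 h after dosing by quantitative nuclease protection assay with chemiluminescence, gain of signal fitted relative to DMSO.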

Read-out in assay [4]: Cytochrome P450 2C19 (Homo sapiens) (UniProt P33261)
Kind of assay: CLD_CYP2C19_6hr: CellzDirect (CLD) Gene Expression Assay for xenobiotic metabolism (CYP2C19) at 6 hours (AID 2283678). In a few lines:
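Primary human hepatocytes from two donor preparations were dosed daily, with 0.2% DMSO as vehicle, and harvested 6 h after dosing. CYP2C19 mRNA induction was measured by qNPA chemiluminescence and fitted as gain of signal against DMSO.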

Assay [5] is described as follows: CCTE_Padilla_ZF_144hpf_TERATOSCORE: (Legacy) CCTE's 144 Hour Post-fertilization zebrafish Assay Teratoscore, Padilla Lab (AID 2283679; active means hit-call score of the fitted dose curve at least 0.9, where 1 is the maximum; inactive means score below 0.9;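 on AC50: zebrafish embryos with chorions exposed by immersion from 6-8 hpf to 5 dpf with daily renewal; teratogenicity score from eye scoring of death hatching and malformations at 144 hpf; higher score means more developmental defects relative to DMSO baseline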). In a few lines:
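Larvae scored by eye at 144 hpf for death, hatching and malformations after a day in clean Hanks'. Before that, daily-renewed exposure at 80 uM (0.4% DMSO, 26C) from roughly 6-8 hpf through 5 dpf, 4 embryos per chemical.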

Read-out in assay [6]: Cytochrome P450 3A4 (Homo sapiens) (UniProt P08684)
The assay can be described thus: CLD_CYP3A4_6hr: CellzDirect (CLD) Gene Expression Assay for xenobiotic metabolism (CYP3A4) at 6 hours (AID 2283680). An outline of the steps: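 Primary human hepatocytes (two donor preparations) dosed; CYP3A4 mRNA harvested at 6 h and quantified by qNPA chemiluminescence. Gain of signal fitted against 0.2% DMSO vehicle; cytotoxicity flagged by phase-contrast morphology.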

Read-out in assay [7]: Glyceraldehyde-3-phosphate dehydrogenase (Homo sapiens) (UniProt P04406)
Kind of assay: CLD_GAPDH_6hr: CellzDirect (CLD) Gene Expression Assay for Baseline Control (Glyceraldehyde 3-phosphate dehydrogenase) at 6 hours (AID 2283681).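 Further: active means increased signal relative to DMSO vehicle.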 In a few lines:
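Primary human hepatocytes from two donor preparations, dosed at multiple concentrations with 0.2% DMSO vehicle; GAPDH mRNA measured 6 h after dosing by chemiluminescent quantitative nuclease protection assay (qNPA) on denatured lysates. Serves as background control; cytotoxicity annotated by morphology.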

Read-out in assay [8]: xenobiotic metabolism (CYP1A2), CYP1A2 (gene 1544)
The assay can be described thus: CLD_CYP1A2_24hr: CellzDirect (CLD) Gene Expression Assay for xenobiotic metabolism (CYP1A2) at 24 hours (AID 2283683). In a few lines: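 Primary human hepatocytes from two donor preparations dosed daily with multiple concentrations of chemical, 0.2% DMSO vehicle. CYP1A2 mRNA at 24 h quantified by qNPA chemiluminescence; gain of signal analyzed relative to DMSO. Cytotoxicity flagged by phase-contrast morphology.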

Read-out in assay [9]: ABC Transporter (ABCB1), ABCB1 (gene 5243)
Kind of assay: CLD_ABCB1_24hr: CellzDirect (CLD) Gene Expression Assay for ABC Transporter (ABCB1) at 24 hours (AID 2283684). In a few lines: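 Primary human hepatocytes, two donor preparations, dosed daily with fresh solutions; vehicle 0.2% DMSO; harvested at 24 h. ABCB1 mRNA measured by quantitative nuclease protection assay (chemiluminescence); morphology-based cytotoxicity annotated.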

Read-out in assay [10]: Cytochrome P450 2C19 (Homo sapiens) (UniProt P33261)
Kind of assay: CLD_CYP2C19_24hr: CellzDirect (CLD) Gene Expression Assay for xenobiotic metabolism (CYP2C19) at 24 hours (AID 2283687).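 Further: activity means mRNA induction above DMSO vehicle baseline.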 In a few lines:
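Primary human hepatocytes (two donor preparations) dosed daily with fresh test chemical in 0.2% DMSO vehicle; CYP2C19 mRNA induction measured at 24 h by quantitative nuclease protection assay with chemiluminescence, fitted for gain of signal versus DMSO.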

Read-out in assay [11]: Cytochrome P450 2C9 (Homo sapiens) (UniProt P11712)
The assay can be described thus: CLD_CYP2C9_24hr: CellzDirect (CLD) Gene Expression Assay for xenobiotic metabolism (CYP2C9) at 24 hours (AID 2283688). An outline of the steps: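 Primary human hepatocytes from two donor preparations, dosed daily for two days at multiple concentrations; vehicle 0.2% DMSO. CYP2C9 mRNA induction at 24 h measured by qNPA chemiluminescence relative to DMSO; cytotoxicity annotated from morphology.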

Read-out in assay [12]: Cytochrome P450 3A4 (Homo sapiens) (UniProt P08684)
Kind of assay: CLD_CYP3A4_24hr: CellzDirect (CLD) Gene Expression Assay for xenobiotic metabolism (CYP3A4) at 24 hours (AID 2283689). In a few lines:
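Primary human hepatocytes from two donors dosed daily with fresh compound for two days, 0.2% DMSO vehicle. CYP3A4 mRNA at 24 hr by qNPA chemiluminescence; gain-of-signal fit versus DMSO, cytotoxicity flagged by morphology.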

Read-out in assay [13]: alkyl and aryl transferase (GSTA2), GSTA2 (gene 2939)
Kind of assay: CLD_GSTA2_24hr: CellzDirect (CLD) Gene Expression Assay for alkyl and aryl transferase (GSTA2) at 24 hours (AID 2283693). An outline of the steps:
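Primary human hepatocytes (two donor preparations) dosed daily for two days with chemicals at multiple concentrations (vehicle 0.2% DMSO); GSTA2 mRNA at 24 h measured by qNPA chemiluminescence, gain-of-signal versus DMSO.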

Read-out in assay [14]: Cytochrome P450 2B6 (Homo sapiens) (UniProt P20813)
The assay can be described thus: CLD_CYP2B6_48hr: CellzDirect (CLD) Gene Expression Assay for xenobiotic metabolism (CYP2B6) at 48 hours (AID 2283699).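 Further: actives raise transcript level above DMSO so potency reflects induction.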 An outline of the steps: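 Primary human hepatocytes dosed daily for two days over multiple concentrations, 0.2% DMSO vehicle; CYP2B6 mRNA quantified at 48 h by qNPA chemiluminescence. Induction fitted as gain of signal versus DMSO; cytotoxicity annotated by morphology.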

Read-out in assay [15]: HMG-CoA synthase (HMGCS2), HMGCS2 (gene 3158)
The assay can be described thus: CLD_HMGCS2_6hr: CellzDirect (CLD) Gene Expression Assay for HMG-CoA synthase (HMGCS2) at 6 hours (AID 2283682).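 Further: actives raise HMGCS2 transcript above the 0.2% DMSO vehicle baseline.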 An outline of the steps:
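Primary human hepatocytes dosed daily with fresh chemical, 0.2% DMSO vehicle; HMGCS2 mRNA measured at 6 h by qNPA chemiluminescence. Gain of signal fitted against DMSO; cytotoxicity flagged from phase-contrast morphology.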

Read-out in assay [16]: Cytochrome P450 2B6 (Homo sapiens) (UniProt P20813)
The assay can be described thus: CLD_CYP2B6_24hr: CellzDirect (CLD) Gene Expression Assay for xenobiotic metabolism (CYP2B6) at 24 hours (AID 2283686). In a few lines: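 Primary human hepatocytes dosed daily for two days with fresh solutions, harvested at 24 hours; mRNA induction quantified by qNPA chemiluminescence, gain of signal vs 0.2% DMSO vehicle. Cytotoxicity annotated from phase-contrast morphology.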

Read-out in assay [17]: organic anion transporter (SLCO1B1), SLCO1B1 (gene 10599)
Kind of assay: CLD_SLCO1B1_24hr: CellzDirect (CLD) Gene Expression Assay for organic anion transporter (SLCO1B1) at 24 hours (AID 2283690). In a few lines:
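Primary human hepatocytes (two donor preparations) dosed daily for two days with chemicals at multiple concentrations, 0.2% DMSO vehicle. SLCO1B1 mRNA at 24 h measured by qNPA chemiluminescence; induction fitted relative to DMSO.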

Read-out in assay [18]: HMG-CoA synthase (HMGCS2), HMGCS2 (gene 3158)
The assay can be described thus: CLD_HMGCS2_24hr: CellzDirect (CLD) Gene Expression Assay for HMG-CoA synthase (HMGCS2) at 24 hours (AID 2283691). An outline of the steps: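 Primary human hepatocytes from two donor preparations, dosed daily with fresh solutions; vehicle 0.2% DMSO, 24 h harvest. HMGCS2 mRNA quantified by qNPA with S1 nuclease digestion and chemiluminescence; gain fitted versus DMSO, cytotoxicity annotated by morphology.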

Chain of Glyceraldehyde-3-phosphate dehydrogenase (Homo sapiens) (P04406 whole entry, looked up): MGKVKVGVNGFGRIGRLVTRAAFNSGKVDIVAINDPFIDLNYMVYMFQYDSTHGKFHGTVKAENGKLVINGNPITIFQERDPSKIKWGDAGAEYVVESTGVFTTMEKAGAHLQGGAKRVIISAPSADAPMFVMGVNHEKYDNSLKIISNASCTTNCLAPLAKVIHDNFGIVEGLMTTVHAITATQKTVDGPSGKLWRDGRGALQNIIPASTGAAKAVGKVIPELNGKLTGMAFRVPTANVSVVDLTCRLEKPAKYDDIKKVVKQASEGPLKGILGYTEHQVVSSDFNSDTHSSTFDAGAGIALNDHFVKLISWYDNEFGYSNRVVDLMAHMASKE
Chain of Cytochrome P450 2C19 (Homo sapiens) (P33261 whole entry, looked up): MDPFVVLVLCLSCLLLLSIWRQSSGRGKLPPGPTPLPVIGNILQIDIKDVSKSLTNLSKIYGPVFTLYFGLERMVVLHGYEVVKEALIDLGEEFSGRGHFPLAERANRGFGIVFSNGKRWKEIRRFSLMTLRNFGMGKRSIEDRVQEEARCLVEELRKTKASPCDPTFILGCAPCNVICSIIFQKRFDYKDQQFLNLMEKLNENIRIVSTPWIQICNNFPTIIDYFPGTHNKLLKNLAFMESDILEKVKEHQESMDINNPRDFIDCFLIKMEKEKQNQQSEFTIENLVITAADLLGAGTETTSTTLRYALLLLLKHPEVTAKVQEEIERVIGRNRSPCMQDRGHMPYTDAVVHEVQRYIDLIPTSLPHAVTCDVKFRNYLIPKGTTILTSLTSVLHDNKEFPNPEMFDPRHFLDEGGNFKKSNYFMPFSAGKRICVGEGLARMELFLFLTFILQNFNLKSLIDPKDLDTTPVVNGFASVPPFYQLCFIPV
Chain of Cytochrome P450 3A4 (Homo sapiens) (P08684 whole entry, looked up): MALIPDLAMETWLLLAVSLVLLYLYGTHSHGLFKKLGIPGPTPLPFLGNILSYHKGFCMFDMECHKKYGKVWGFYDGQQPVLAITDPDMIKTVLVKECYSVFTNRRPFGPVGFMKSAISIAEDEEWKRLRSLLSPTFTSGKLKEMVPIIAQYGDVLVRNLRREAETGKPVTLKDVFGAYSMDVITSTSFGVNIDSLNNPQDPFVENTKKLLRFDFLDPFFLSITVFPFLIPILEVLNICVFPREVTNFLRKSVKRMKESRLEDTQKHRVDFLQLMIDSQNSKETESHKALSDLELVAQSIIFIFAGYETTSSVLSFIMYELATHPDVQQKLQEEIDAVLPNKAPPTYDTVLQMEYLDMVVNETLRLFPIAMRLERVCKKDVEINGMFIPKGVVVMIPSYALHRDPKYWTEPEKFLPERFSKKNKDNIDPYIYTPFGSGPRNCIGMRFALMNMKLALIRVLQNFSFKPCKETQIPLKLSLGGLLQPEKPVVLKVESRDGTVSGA

Consider `CCOC(=O)C(Cl)Cc1cc(-n2nc(C)n(C(F)F)c2=O)c(F)cc1Cl` (configuration not stated), for which the molecule was classed as inactive in assay [1], in assay [4], in assay [6], in [7], in assay [8] and in [9]. The call in [10], in [11] and in [13] was inactive. In addition, the AC50 in [2] is 0.39 µM (active); in [3], 3.01 µM (active); in assay [5] it was 0.57 µM (active); in assay [12], 20 µM (active); in [14] it was 20 µM (active).
On to `COc1cnc(OC)n2nc(NS(=O)(=O)c3c(OCC(F)F)cccc3C(F)(F)F)nc12`, for which the call in assay [1], in [2], in [3], in assay [4], in assay [5] and in [15] was inactive. The outcome in assay [8], in assay [9], in [10], in [13] and in assay [14] was inactive. Also, the figures for the AC50 in [6] and in assay [12] were 8.34 µM (active) and 2.42 µM (active), respectively.
For `COc1nc(C)nc(NC(=O)NS(=O)(=O)c2ccccc2Cl)n1`, the molecule was classed as inactive in assay [1], in assay [2], in [3], in [4], in assay [5] and in assay [6]. Besides, the result in [7], in assay [15], in assay [8], in assay [9], in assay [16] and in assay [10] was inactive. The outcome in assay [11], in assay [12], in assay [17], in assay [13] and in assay [14] was inactive.
For `COP(=S)(OC)Oc1nc(Cl)c(Cl)cc1Cl`, the call in assay [1], in assay [6], in [7], in assay [9], in assay [10] and in assay [11] was inactive. Further, the outcome in [18] and in assay [13] was inactive. Moreover, the AC50 in [2] was 3.97 µM (active); in assay [3], 6.24 µM (active); in [5], 34.7 µM (active); in assay [8] it was 4.43 µM (active); in assay [12], 3.97 µM (active); in [14] it was 7.69 µM (active).
As for `C=CC1(C)OC(=O)N(c2cc(Cl)cc(Cl)c2)C1=O` (configuration not stated), the molecule was called inactive in [1], in assay [6], in assay [7], in [9], in [10] and in [11]. Further, the outcome in [12], in assay [17], in [18] and in assay [14] was inactive. Besides, the AC50 in [2] was 0.317 µM (active); in assay [3] it was 8.32 µM (active); in assay [5] it was 145 µM (active); in [8], 2.47 µM (active).
